# Source: PubChem BioAssay (EPA / NIEHS)
# The source made the active and inactive calls. Rule for the calls: active = hit-call score of the fitted dose curve at least 0.9, where 1 is the maximum; inactive = score below 0.9.
# Assays:
# [1] = ATG_CMV_CIS: Attagene CIS-FACTORIAL HepG2 Assay for human CMV (Internal Marker) (AID 2282928); conditions: HepG2 CMV promoter reporter, transcription factor profiling; actives raise or lower the signal;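 note: endpoint acts as a background internal control marker rather than a target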
# Method in brief: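 Readout: fluorescent reporter cDNA fragments separated by capillary electrophoresis after RT-PCR and HpaI cut. Cells: HepG2 carrying transfected cis-promoter reporter constructs, dosed 24 h. Endpoint serves as background internal-marker control, fit bidirectionally versus DMSO.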
# [2] = ATG_DR4_LXR_CIS: Attagene CIS-FACTORIAL HepG2 Assay for human Liver X Receptor (LXR), DR4 submotif (AID 2282929); conditions: HepG2 Attagene DR4 cis-reporter, mRNA transcription; AC50: actives raise or lower the signal unless noted; outcome: actives raise or lower the signal unless noted
# Method in brief: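 Measures endogenous transcription factor activity via a DR4-driven reporter transcript in human HepG2 cells. Compounds incubated 24 h; mRNA quantified by RT-PCR and capillary electrophoresis, analysed as gain or loss of signal versus DMSO.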
# [3] = biological target: Aryl hydrocarbon receptor (Homo sapiens) (UniProt P35869); assay: ATG_Ahr_CIS: Attagene CIS-FACTORIAL HepG2 Assay for human Aryl Hydrocarbon Receptor (Ahr) (AID 2282930); conditions: HepG2 AhR cis-factorial reporter transcription; actives raise or lower the signal
# Chain of Aryl hydrocarbon receptor (Homo sapiens) (P35869 whole entry, looked up): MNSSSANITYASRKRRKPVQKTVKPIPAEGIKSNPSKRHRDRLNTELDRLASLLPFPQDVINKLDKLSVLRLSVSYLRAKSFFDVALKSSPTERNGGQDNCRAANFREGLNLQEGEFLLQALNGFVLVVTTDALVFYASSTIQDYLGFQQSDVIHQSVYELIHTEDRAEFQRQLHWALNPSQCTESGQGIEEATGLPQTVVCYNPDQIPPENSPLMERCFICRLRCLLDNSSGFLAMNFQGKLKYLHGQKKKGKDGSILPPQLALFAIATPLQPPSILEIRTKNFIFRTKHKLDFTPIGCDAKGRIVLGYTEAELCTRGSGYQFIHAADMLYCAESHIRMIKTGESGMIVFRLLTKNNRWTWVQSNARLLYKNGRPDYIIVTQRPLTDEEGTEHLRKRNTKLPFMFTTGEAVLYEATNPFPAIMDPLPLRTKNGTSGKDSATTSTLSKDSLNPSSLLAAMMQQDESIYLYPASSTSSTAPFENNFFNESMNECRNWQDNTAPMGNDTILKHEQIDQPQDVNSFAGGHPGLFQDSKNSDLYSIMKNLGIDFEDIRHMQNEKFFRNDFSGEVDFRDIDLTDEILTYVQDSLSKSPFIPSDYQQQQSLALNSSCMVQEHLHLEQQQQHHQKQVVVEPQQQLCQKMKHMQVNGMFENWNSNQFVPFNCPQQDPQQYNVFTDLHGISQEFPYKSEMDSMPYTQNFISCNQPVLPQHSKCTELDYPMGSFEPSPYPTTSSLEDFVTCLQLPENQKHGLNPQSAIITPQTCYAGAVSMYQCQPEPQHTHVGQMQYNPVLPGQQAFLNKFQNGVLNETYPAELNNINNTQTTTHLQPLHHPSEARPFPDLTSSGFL
# Method in brief: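 Values derive from bidirectional fitting against DMSO negative control. Underlying signal: cis-element reporter mRNA in transiently transfected HepG2, harvested 24 h post-dose and measured by RT-PCR plus capillary electrophoresis.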
# [4] = ATG_AP_1_CIS: Attagene CIS-FACTORIAL HepG2 Assay for human Activator Protein 1 (AP-1) (AID 2282931); conditions: HepG2 Attagene cis-factorial AP-1 reporter mRNA; actives raise or lower the signal
# Method in brief: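 Bidirectional concentration-response fitting against DMSO controls. Underlying signal: reporter mRNA from cis-promoter constructs in transiently transfected HepG2, measured after 24 h by RT-PCR and capillary electrophoresis.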
# [5] = ATG_AP_2_CIS: Attagene CIS-FACTORIAL HepG2 Assay for human Activator Protein 2 (AP-2) (AID 2282932); conditions: HepG2 AP-2 cis-reporter, Attagene transcription factor profiling; AC50: actives raise or lower the signal unless noted; outcome: actives raise or lower the signal unless noted
# Method in brief: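 Cells (HepG2) transfected with promoter-driven reporter constructs, treated 24 h. Total RNA reverse-transcribed, reporter cDNA PCR-amplified, FAM-labelled by primer extension, digested, resolved by capillary electrophoresis. Activity fitted both directions versus DMSO.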
# [6] = ATG_BRE_CIS: Attagene CIS-FACTORIAL HepG2 Assay for human Bone Morphogenetic Protein (BMP) Response Element (BRE) (AID 2282933); conditions: HepG2 BMP response element reporter, Attagene transcription factor profiling; actives raise or lower the signal
# Method in brief: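 Multiplexed cis-reporter assay, HepG2, 24 h exposure. mRNA from reporter units quantified via RT-PCR/CE; DMSO baseline; bidirectional curve fit.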
# [7] = biological target: Transcription factor E2F1 (Homo sapiens) (UniProt Q01094); assay: ATG_E2F_CIS: Attagene CIS-FACTORIAL HepG2 Assay for human E2F Transcription Factor 1 (AID 2282935); conditions: HepG2 Attagene cis-reporter, E2F reporter RNA transcripts; actives raise or lower the signal
# Chain of Transcription factor E2F1 (Homo sapiens) (Q01094 whole entry, looked up): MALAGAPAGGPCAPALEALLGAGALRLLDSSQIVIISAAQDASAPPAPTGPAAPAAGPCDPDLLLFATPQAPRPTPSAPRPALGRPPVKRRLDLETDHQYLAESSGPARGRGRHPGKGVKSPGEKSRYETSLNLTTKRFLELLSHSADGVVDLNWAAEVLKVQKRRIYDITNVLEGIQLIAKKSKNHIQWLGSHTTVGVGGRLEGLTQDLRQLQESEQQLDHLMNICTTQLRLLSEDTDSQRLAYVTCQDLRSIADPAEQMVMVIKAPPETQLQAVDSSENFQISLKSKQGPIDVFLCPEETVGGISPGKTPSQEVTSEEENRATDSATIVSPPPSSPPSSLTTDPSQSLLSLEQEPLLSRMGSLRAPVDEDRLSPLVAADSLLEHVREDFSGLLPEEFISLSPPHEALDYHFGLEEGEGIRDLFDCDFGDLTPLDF
# Method in brief: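 First, HepG2 cells were transfected with reporter transcription units. Next, they were dosed for 24 h. Then RNA was isolated, converted to cDNA, PCR-amplified, FAM-labeled, HpaI-digested and analyzed by capillary electrophoresis.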
# [8] = ATG_E_Box_CIS: Attagene CIS-FACTORIAL HepG2 Assay for human Enhancer Box (E-box) (AID 2282936); conditions: HepG2 E-box cis-reporter transcription, actives raise or lower the signal
# Method in brief: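 Endogenous transcription factor activity was sensed in human HepG2 liver cells through transfected cis-promoter reporter units. After 24 h of dosing, total RNA was reverse-transcribed and reporter cDNA resolved by capillary electrophoresis.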
# [9] = ATG_M_61_CIS: Attagene CIS-FACTORIAL HepG2 Assay for M61 Transcription Factor (Internal Marker) (AID 2282937); conditions: HepG2 Attagene CIS-FACTORIAL M61 internal marker reporter; actives raise or lower the signal
# Method in brief: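 Fluorescence from labelled cDNA fragments, separated by capillary electrophoresis, quantifies reporter induction. HepG2 cells bearing transiently transfected cis-promoter MRTUs were incubated with test chemical for 24 h; DMSO defined baseline for gain/loss fitting.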
# [10] = ATG_EGR_CIS: Attagene CIS-FACTORIAL HepG2 Assay for human Early Growth Response 1 (EGR1) (AID 2282938); conditions: HepG2 Attagene CIS-FACTORIAL EGR reporter mRNA; actives raise or lower the signal
# Method in brief: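 Cell-based multiplex transcription assay: HepG2 carrying transfected cis-element reporter units, 24 h chemical treatment. Fluorescence from capillary electrophoresis of RT-PCR products gives mRNA levels; fitting is bidirectional relative to DMSO.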
# [11] = ATG_M_19_CIS: Attagene CIS-FACTORIAL HepG2 Assay for M19 Transcription Factor (Internal Marker) (AID 2282939); conditions: HepG2 Attagene CIS-FACTORIAL M19 internal marker reporter; actives raise or lower the signal
# Method in brief: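 Signals come from fluorescence of labelled reporter-specific PCR fragments resolved by capillary electrophoresis, following 24 h treatment of HepG2 cells transfected with cis-promoter reporter units; activity was fitted in both directions relative to DMSO.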
# [12] = ATG_ERE_CIS: Attagene CIS-FACTORIAL HepG2 Assay for Estrogen Response Element (ERE) (AID 2282940); conditions: HepG2 ERE cis-reporter, Attagene RNA transcript; actives raise or lower the signal
# Method in brief: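 Fluorescence of capillary-separated, FAM-labelled reporter cDNA fragments indicates reporter mRNA levels in HepG2 cells exposed to chemicals for 24 h. Transient transfection with cis-regulated units; data fitted in both directions against DMSO.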
# [13] = ATG_Ets_CIS: Attagene CIS-FACTORIAL HepG2 Assay for human Erythroblast Transformation Specific (ETS) (AID 2282941); conditions: HepG2 ETS cis-reporter transcription; AC50: actives raise or lower the signal unless noted; outcome: actives raise or lower the signal unless noted
# Method in brief: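 RT-PCR/capillary electrophoresis fluorescence read-out of reporter mRNA; HepG2 transient multi-reporter transfection; 24 h compound exposure; gain or loss of signal fitted bidirectionally relative to DMSO.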
# [14] = biological target: Hepatocyte nuclear factor 3-beta (Homo sapiens) (UniProt Q9Y261); assay: ATG_FoxA2_CIS: Attagene CIS-FACTORIAL HepG2 Assay for human Forkhead box A2 (FOXA2) (AID 2282942); conditions: HepG2 cis-reporter transcription factor activity, 24 h; actives raise or lower the signal
# Chain of Hepatocyte nuclear factor 3-beta (Homo sapiens) (Q9Y261 whole entry, looked up): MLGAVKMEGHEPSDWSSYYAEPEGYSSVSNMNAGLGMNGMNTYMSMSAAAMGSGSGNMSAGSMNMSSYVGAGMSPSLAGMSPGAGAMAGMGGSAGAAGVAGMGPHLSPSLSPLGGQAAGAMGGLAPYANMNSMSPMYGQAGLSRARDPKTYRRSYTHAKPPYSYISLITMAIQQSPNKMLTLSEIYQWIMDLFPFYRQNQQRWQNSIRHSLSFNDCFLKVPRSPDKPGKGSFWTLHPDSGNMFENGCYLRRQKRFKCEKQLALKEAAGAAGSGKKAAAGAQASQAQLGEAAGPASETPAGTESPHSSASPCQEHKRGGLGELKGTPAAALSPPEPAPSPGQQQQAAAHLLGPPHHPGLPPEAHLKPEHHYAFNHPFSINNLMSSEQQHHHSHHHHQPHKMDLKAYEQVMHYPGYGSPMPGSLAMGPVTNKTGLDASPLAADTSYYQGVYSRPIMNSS
# Method in brief: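 In transiently transfected human HepG2 cells, promoter-driven reporter mRNA levels after 24 h chemical exposure are determined via RT-PCR with capillary electrophoresis. DMSO serves as baseline for bidirectional fitting.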
# [15] = ATG_FoxO_CIS: Attagene CIS-FACTORIAL HepG2 Assay for human Forkhead box O (FoxO) (AID 2282943); conditions: HepG2 Attagene cis-reporter, FoxO element, mRNA; actives raise or lower the signal
# Method in brief: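 Values reflect reporter mRNA induction or loss in HepG2 cells 24 h post-dosing, fitted bidirectionally with DMSO as negative control and baseline. Detection used RT-PCR and fluorescence capillary electrophoresis.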
# [16] = ATG_GATA_CIS: Attagene CIS-FACTORIAL HepG2 Assay for human GATA Binding Protein (AID 2282944); conditions: HepG2 GATA cis-element reporter, Attagene multiplex mRNA; actives raise or lower the signal
# Method in brief: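 After transfecting HepG2 cells with multiple cis-regulated reporter units, chemicals are dosed for 24 h; isolated RNA undergoes RT-PCR and fluorescent labeling before capillary electrophoresis, with activity expressed against DMSO.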
# [17] = ATG_GLI_CIS: Attagene CIS-FACTORIAL HepG2 Assay for human Zinc Finger Protein GLI1 (AID 2282945); conditions: HepG2, Attagene cis-factorial reporter mRNA, GLI element; actives raise or lower the signal
# Method in brief: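 HepG2 cells transiently transfected with cis-promoter multiplexed reporter units report endogenous transcription factor activity. After 24 h chemical exposure, reporter mRNA was quantified by RT-PCR, 6-FAM labelling, HpaI digestion and capillary electrophoresis, with bidirectional fitting against DMSO.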
# [18] = biological target: Bile acid receptor (Homo sapiens) (UniProt Q96RI1); assay: ATG_IR1_CIS: Attagene CIS-FACTORIAL HepG2 Assay for human Nuclear Receptor Subfamily 1 Group H Member 4 (NR1H4), IR1 submotif (AID 2282946); conditions: IR1 reporter transcription, actives raise or lower the signal
# Chain of Bile acid receptor (Homo sapiens) (Q96RI1 whole entry, looked up): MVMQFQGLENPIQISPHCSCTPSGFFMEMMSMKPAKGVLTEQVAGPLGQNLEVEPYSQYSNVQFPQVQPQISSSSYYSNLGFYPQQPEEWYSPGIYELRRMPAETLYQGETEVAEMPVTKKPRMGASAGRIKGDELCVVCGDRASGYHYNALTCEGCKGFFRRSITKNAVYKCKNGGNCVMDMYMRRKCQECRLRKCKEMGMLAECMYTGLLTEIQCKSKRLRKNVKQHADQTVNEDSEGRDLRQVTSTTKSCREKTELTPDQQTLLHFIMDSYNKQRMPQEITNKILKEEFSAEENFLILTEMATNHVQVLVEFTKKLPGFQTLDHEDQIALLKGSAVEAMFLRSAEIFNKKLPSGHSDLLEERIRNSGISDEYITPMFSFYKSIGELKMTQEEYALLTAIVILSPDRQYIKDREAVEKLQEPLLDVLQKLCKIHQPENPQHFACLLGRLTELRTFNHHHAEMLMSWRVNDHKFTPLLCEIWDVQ
# Method in brief: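 Readout: reporter transcript levels by RT-PCR with fluorescent capillary electrophoresis, from HepG2 cells transiently transfected with multiplexed cis-regulated reporters and dosed 24 h. Gain- or loss-of-signal fitted versus DMSO negative control.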
# [19] = biological target: Retinoic acid receptor alpha (Homo sapiens) (UniProt P10276); assay: ATG_DR5_RAR_CIS: Attagene CIS-FACTORIAL HepG2 Assay for human Retinoic Acid Receptor Alpha (RARE), DR5 submotif (AID 2282934); conditions: HepG2 Attagene cis-factorial RARE DR5 reporter, mRNA; actives raise or lower the signal
# Chain of Retinoic acid receptor alpha (Homo sapiens) (P10276 whole entry, looked up): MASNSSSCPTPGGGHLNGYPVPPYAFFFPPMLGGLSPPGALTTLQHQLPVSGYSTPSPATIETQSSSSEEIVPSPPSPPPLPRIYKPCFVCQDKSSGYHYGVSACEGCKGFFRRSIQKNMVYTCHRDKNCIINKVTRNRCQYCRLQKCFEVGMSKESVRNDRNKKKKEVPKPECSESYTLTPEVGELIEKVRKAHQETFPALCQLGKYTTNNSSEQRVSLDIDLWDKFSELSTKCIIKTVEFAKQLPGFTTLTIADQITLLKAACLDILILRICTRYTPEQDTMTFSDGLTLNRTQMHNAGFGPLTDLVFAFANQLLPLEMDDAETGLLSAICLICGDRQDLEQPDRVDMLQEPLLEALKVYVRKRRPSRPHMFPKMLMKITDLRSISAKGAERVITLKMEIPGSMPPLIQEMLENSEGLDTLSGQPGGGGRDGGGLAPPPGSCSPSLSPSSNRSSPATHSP
# Method in brief: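 Endpoint fitted in both directions relative to DMSO as negative control. It reflects DR5 cis-element reporter mRNA induction in transiently transfected HepG2 cells, measured 24 h after dosing through RT-PCR and fluorescent capillary electrophoresis.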
smiles,measurement,setting,value
CCCCCCCCCCCC[N+](C)(C)CCCCCCCCCCCC,AC50,[1],182 µM (active)
same,outcome,[2],inactive
same,outcome,[3],inactive
same,outcome,[4],inactive
same,AC50,[5],168 µM (active)
same,outcome,[6],inactive
same,outcome,[7],inactive
same,outcome,[8],inactive
same,outcome,[9],inactive
same,outcome,[10],inactive
same,outcome,[11],inactive
same,outcome,[12],inactive
same,AC50,[13],36.3 µM (active)
same,outcome,[14],inactive
same,outcome,[15],inactive
same,outcome,[16],inactive
same,outcome,[17],inactive
same,outcome,[18],inactive
CCCCCCCCCCCCCCCC(=O)OC,outcome,[1],inactive
same,outcome,[2],inactive
same,outcome,[3],inactive
same,outcome,[4],inactive
same,outcome,[5],inactive
same,outcome,[6],inactive
same,outcome,[19],inactive
same,outcome,[8],inactive
same,outcome,[9],inactive
same,outcome,[10],inactive
same,outcome,[12],inactive
same,outcome,[14],inactive
same,outcome,[15],inactive
same,outcome,[16],inactive
same,outcome,[18],inactive
CCCCCCOC(=O)c1ccc(O)cc1,AC50,[1],51 µM (active)
same,AC50,[2],41.8 µM (active)
same,outcome,[3],inactive
same,AC50,[4],50.4 µM (active)
same,AC50,[5],54.9 µM (active)
same,outcome,[6],inactive
same,outcome,[19],inactive
same,outcome,[7],inactive
same,AC50,[8],51.6 µM (active)
same,outcome,[9],inactive
same,AC50,[10],52.2 µM (active)
same,outcome,[11],inactive
same,AC50,[12],8.86 µM (active)
same,AC50,[13],54.1 µM (active)
same,outcome,[14],inactive
same,outcome,[15],inactive
same,outcome,[16],inactive
same,AC50,[17],60.3 µM (active)
same,AC50,[18],47.5 µM (active)
C=Cc1ccc(O)c(OC)c1,outcome,[1],inactive
same,outcome,[2],inactive
same,outcome,[3],inactive
same,outcome,[4],inactive
same,outcome,[5],inactive
same,outcome,[6],inactive
same,outcome,[7],inactive
same,outcome,[8],inactive
same,outcome,[9],inactive
same,outcome,[10],inactive
same,outcome,[11],inactive
same,outcome,[12],inactive
same,outcome,[13],inactive
same,outcome,[14],inactive
same,outcome,[15],inactive
same,outcome,[16],inactive
same,outcome,[17],inactive
same,outcome,[18],inactive
COC1=CC(=O)C[C@@H](C)[C@]12Oc1c(Cl)c(OC)cc(OC)c1C2=O,AC50,[1],138 µM (active)
same,outcome,[2],inactive
same,outcome,[3],inactive
same,outcome,[4],inactive
same,outcome,[5],inactive
same,outcome,[6],inactive
same,outcome,[19],inactive
same,outcome,[7],inactive
same,outcome,[8],inactive
same,outcome,[9],inactive
same,outcome,[10],inactive
same,outcome,[11],inactive
same,outcome,[12],inactive
same,outcome,[13],inactive
same,outcome,[14],inactive
same,outcome,[15],inactive
same,outcome,[16],inactive
same,outcome,[17],inactive
same,outcome,[18],inactive
CC(C)(C)C1CCCCC1O (centres undefined),outcome,[1],inactive
same,outcome,[2],inactive
same,outcome,[3],inactive
same,outcome,[4],inactive
same,outcome,[5],inactive
same,outcome,[6],inactive
same,outcome,[19],inactive
same,outcome,[7],inactive
same,outcome,[8],inactive
same,outcome,[10],inactive
same,outcome,[11],inactive
same,outcome,[12],inactive
same,outcome,[13],inactive
same,outcome,[14],inactive
same,outcome,[15],inactive
same,outcome,[16],inactive
same,outcome,[17],inactive
same,outcome,[18],inactive
CS(=O)(=O)c1ccc([C@@H](CC2CCCC2)C(=O)Nc2cnccn2)cc1Cl,AC50,[2],29.1 µM (active)
same,AC50,[3],68.4 µM (active)
same,outcome,[5],inactive
same,AC50,[6],127 µM (active)
same,outcome,[19],inactive
same,outcome,[7],inactive
same,outcome,[8],inactive
same,outcome,[9],inactive
same,AC50,[10],50.6 µM (active)
same,outcome,[11],inactive
same,outcome,[13],inactive
same,outcome,[14],inactive
same,outcome,[16],inactive
CCC(C)c1ccccc1O (centres undefined),outcome,[2],inactive
same,outcome,[3],inactive
same,outcome,[4],inactive
same,outcome,[5],inactive
same,outcome,[6],inactive
same,outcome,[7],inactive
same,outcome,[8],inactive
same,outcome,[9],inactive
same,outcome,[10],inactive
same,outcome,[13],inactive
same,outcome,[14],inactive
same,outcome,[15],inactive
same,outcome,[16],inactive
same,outcome,[17],inactive
